Results on 97 compounds are retold here after PubChem BioAssay AID1918 (Vanderbilt High Throughput Screening Facility, 2009).

Screen size: about 130,000 compounds; about 2,500 (1.9%) were called active. This is one part of a sample in which actives are shown more often than they occur. Unmarked numbers belong to inactive results.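 How the source made its calls: active means signal ratio slope over the read window, or its plate-corrected B-score, at least 3 SD from the plate mean, either direction; inactive means the rest.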

The target of the assay is ATP-sensitive inward rectifier potassium channel 1 (Homo sapiens) (UniProt P48048). Kind of assay: Kir1.1 channel activity modulation, library screen – cell-based, thallium flux, MLSMR library, primary screen (AID 1918).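 Further: B-score of the F/F0 ratio slope over 7 to 12 s after thallium.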 To be noted: Tet-inducible ROMK, thallium flux fluorescence; at 10 µM; actives lie on both sides.
ATP-sensitive inward rectifier potassium channel 1 (Homo sapiens), sequence (P48048 whole entry, looked up): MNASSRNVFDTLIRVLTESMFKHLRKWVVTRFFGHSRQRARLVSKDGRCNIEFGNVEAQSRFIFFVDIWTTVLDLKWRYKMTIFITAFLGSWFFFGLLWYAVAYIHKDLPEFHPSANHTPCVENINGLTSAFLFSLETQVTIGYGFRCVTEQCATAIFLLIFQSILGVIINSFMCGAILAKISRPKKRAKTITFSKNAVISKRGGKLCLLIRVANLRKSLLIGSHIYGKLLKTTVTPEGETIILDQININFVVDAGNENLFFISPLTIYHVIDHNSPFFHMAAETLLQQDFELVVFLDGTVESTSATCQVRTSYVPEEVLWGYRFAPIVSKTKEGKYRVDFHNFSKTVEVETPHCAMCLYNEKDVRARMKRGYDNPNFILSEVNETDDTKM
`COc1ccccc1C(=O)N1CC2(C)CC1CC(C)(C)C2` (configuration not stated): the B-score is -0.0792.
With `O=c1cc(-c2ccccc2)[nH]c2cc(F)ccc12` the figure was 4.56 (active).
With `N#Cc1c(-c2ccc(F)cc2)nc(-c2ccccc2)[nH]c1=O` the figure was -1.43.
Turning to `CC(=O)N1CCN(c2cccc(C)c2C)CC1`, the B-score is -0.0972.
Regarding `Cc1cccn2c(=O)c3cc(C#N)c(=O)n(CCCN4CCOCC4)c3nc12`, the B-score was 0.896.
On to `CC(NC(=O)CC1SC(N)=NC1=O)c1ccccc1` (configuration not stated), for which the B-score was 1.24 (active).
Then `Cn1nc(C(F)(F)F)c2cc(C(=O)N3CCOCC3)sc21`, with 1.3; and `Cc1cc(C)cc(NC(=O)COC(=O)c2cc(C)oc2C)c1`, with 0.675.
With `CCOc1cc(/C=C(\C#N)c2nc(-c3cccs3)c(NC(C)=O)s2)ccc1O` the figure was -2.6 (active); with `O=c1c2c(nc3nc[nH]n13)CCC2`, 0.251.
Then `Cc1ccc(NC(=O)c2cccnc2C(=O)Nc2ccc(C)cc2)cc1`, with 0.166; and `CCOC(=O)CSc1nnc(-c2ccc([N+](=O)[O-])cc2)o1`, with -0.954.
Consider `COC(=O)c1ccccc1NC(=O)C1CC(=O)N(c2ccc(OC)cc2)C1` (configuration not stated), for which the B-score was 0.403.
As to `CCOC(=O)C1=C(CN2CCCCCC2)NC(=O)NC1c1cccc([N+](=O)[O-])c1` (configuration not stated), the B-score is -1.02.
Then `COc1ccc(N2CCN(C(=O)C3CCN(S(=O)(=O)c4ccc(C)cc4)CC3)CC2)cc1`, with 0.00237; and `COc1ccccc1C(c1nnnn1CC1CCCO1)N1CCN(c2ccccc2)CC1` (configuration not stated), with -0.18.
With `O=C(Cc1ccccc1Cl)N1CCN(c2ccccn2)CC1` the figure was -4.7 (active); with `CN(CC(=O)Nc1ccc(N2CCOCC2)cc1)CC(=O)Nc1ccccc1[N+](=O)[O-]`, -0.00205.
Regarding `COc1cc2sc(C)nc2cc1C`, the B-score is 1.46.
For the compound `C=CCn1c(-c2sc(-c3ccccc3)nc2C)n[nH]c1=S`, the B-score was -0.143.
Then `Cc1cccc(NC(=O)CSc2nnc(CCNC(=O)OC(C)(C)C)o2)c1C`, with 0.146; and `CN(C)S(=O)(=O)c1ccc(NC(=O)N2CCOCC2)cc1`, with -0.469.
With `Cn1c(-c2ccccc2)c[n+]2c1CCCCC2` the figure was 0.591.
In the case of `O=S(=O)(c1ccc2c(c1)OCCO2)N1CCc2ccccc21`, the B-score is 0.399.
With `O=C(CN1C(=O)NC(Cc2ccccc2)(Cc2ccccc2)C1=O)NCC1CCCCC1` the figure was -4.09 (active); with `CCOC(=O)c1sc(=S)n2c1[nH]c(=O)c1ccc(C(=O)OC)cc12`, 6.64 (active); with `Cc1cccc(C)c1OCC(O)CN1CCCCC1` (configuration not stated), 0.161.
`CSc1cc(C)[nH]c(=O)n1`: the B-score was 0.14.
Regarding `CC1=C/C(=N\S(=O)(=O)c2ccccc2)C(C(C)C)=CC1=O`, the B-score is -2.34.
With `CCOc1ccc(-n2cnnn2)cc1S(=O)(=O)N1CCC(C)CC1C` (configuration not stated) the figure was -3.15 (active); with `CCOC(=O)Cc1csc(SCC(=O)NC(C)C23CC4CC(CC(C4)C2)C3)n1` (configuration not stated), -3.3 (active); with `Cc1cc(C)n(CC(=O)Nc2ccc([N+](=O)[O-])cc2)n1`, 0.748.
With `Cc1ccc(N(C(=O)c2ccc(S(=O)(=O)N(C)C)cc2)C2C=CS(=O)(=O)C2)cc1` (configuration not stated) the figure was -0.406; with `S=C(NCc1ccco1)Nc1ccc2c(c1)OCCO2`, 0.904; with `CCOC(=O)CSc1ccccn1`, -0.519.
With `COc1cc2c(C(=O)N3CCN(C)CC3)c(CSc3ccccc3)n(C)c2cc1Br` the figure was -0.529; with `O=C(NNC(=S)NCc1ccco1)C(c1ccccc1)c1ccccc1`, -0.0839; with `COc1cc(NC(=O)COc2ccccc2Cl)ccc1NC(=O)C(C)C`, -0.0152.
For the compound `CCCN(CCC)CC(O)COc1ccccc1C(=O)Nc1ccccc1` (configuration not stated), the B-score is -3.37 (active).
With `CCC(=O)Nc1sc(C(=O)Nc2ccccc2)c(C)c1C(=O)OC`, the B-score is -1.11.
Regarding `COc1ccc(N2CCN(C(=O)COc3ccc4c(C)cc(=O)oc4c3)CC2)cc1`, the B-score is -0.589.
For the compound `S=c1[nH]nc(-c2cccnc2)n1/N=C/C(Cl)=C\c1ccccc1`, the B-score is -3.13 (active).
Then `O=C(CN1CCC(O)(c2ccccc2)CC1)Nc1ccc2c(c1)OCCO2`, with 0.414; and `COc1cccc(-c2ccc(SCC(=O)N3CCN(c4ccccc4)CC3)nn2)c1`, with 0.576.
Then `CCCN(CC(=O)Nc1ccc(C(N)=O)cc1)CC(=O)Nc1ccccc1C`, with 2.09.
With `CCC1(C)Cc2c(sc3[nH]c(=S)n(Cc4ccccc4)c(=O)c23)CO1` (configuration not stated) the figure was 5.27 (active); with `CCN(CCn1cccn1)Cc1cn[nH]c1-c1ccc(OC)cc1F`, 0.488; with `Cc1c(NC(=O)Nc2ccccc2)cccc1[N+](=O)[O-]`, 1.03.
For the compound `COCCNC(=O)/C(C#N)=C/c1cccc(OCc2ccccc2)c1`, the B-score is -2.75 (active).
For the compound `CCC(C)(C)NC(=O)C(c1cccc(OC)c1OC)N(CC(C)C)C(=O)CCC(=O)Nc1cc(C)on1` (configuration not stated), the B-score is -1.25.
With `C/C=C/C=C/C(=O)OCC(=O)Nc1ccc(Cl)cc1`, the B-score is -0.0163.
With `O=C(CN1CCCCCC1)NCCN1C(=O)S/C(=C\c2ccccc2Cl)C1=O` the figure was -2.58 (active).
With `COCCn1c(Cc2cccn2C)nnc1SCC(=O)Nc1nccs1` the figure was -0.191; with `COc1ccc(CC(=O)NC(C)CCc2ccccc2)cc1` (configuration not stated), -0.201; with `Cc1[nH]n(-c2ccc(Cl)cc2)c(=O)c1/C=N/n1c(C)nc2ccccc2c1=O`, -0.843.
In the case of `CCc1ccc(-n2c(=S)sc3c(=O)n(-c4ccccc4OC)c(=S)[nH]c32)cc1`, the B-score was 0.222.
For the compound `CC(NC(=O)COC(=O)c1cc(=O)[nH]c2ccccc12)c1ccccc1` (configuration not stated), the B-score is -0.0559.
Regarding `Fc1ccc2[nH]c3c(N4CCN(Cc5ccc6c(c5)OCO6)CC4)ncnc3c2c1`, the B-score is -3.14 (active).
Regarding `COc1cccc(-n2c(=S)sc3c(=O)n(-c4ccccc4OC)c(SCC4OCCO4)nc32)c1`, the B-score is 0.408.
With `COc1ccccc1NC(=O)C[n+]1ccccc1` the figure was -0.558; with `O=C(NC(=S)Nc1ccc(S(=O)(=O)N2CCOCC2)cc1)c1ccccc1[N+](=O)[O-]`, -0.648; with `O=C1[C@@H]2C(c3cccnc3)=NO[C@@H]2C(=O)N1c1ccc(Cl)cc1Cl`, 0.0407.
With `Cc1ccc(NC(=O)CN2CCC(C(N)=O)CC2)cc1[N+](=O)[O-]` the figure was -0.771; with `CC(C)(c1ccccc1)c1ccc(OCCN)cc1`, -2.62 (active); with `CCC1(C)Cc2c(sc3nc(SC)nc(N)c23)CO1` (configuration not stated), -1.15.
`COC(=O)c1ccc(NCC(=O)N2CCCCCC2)cc1`: the B-score was -0.512.
Then `COC(=O)CNC(=O)c1ccccc1F`, with 0.963; and `Cc1cc(NS(=O)(=O)c2ccc(NC(=O)c3cccc(OC(F)F)c3)cc2)nc(C)n1`, with 0.878; and `Cc1ccc(N2C(=O)CC(Nc3cccc4ccccc34)C2=O)cc1` (configuration not stated), with -0.14.
With `CN(C)S(=O)(=O)c1cccc(NC(=O)COC(=O)/C=C/c2cccs2)c1` the figure was 0.12; with `CC(Nc1nc(N2CCOCC2)nc2ccccc12)c1ccccc1` (configuration not stated), -0.474.
In the case of `CCC(C(=O)Nc1ccc(C(C)C)cc1)c1ccccc1` (configuration not stated), the B-score was -0.192.
With `O=c1c2c(nc3cc(-c4cccc(Cl)c4)[nH]n13)CCCC2` the figure was -0.277.
Consider `NS(=O)(=O)c1ccc(CCNC(=O)c2ccc([N+](=O)[O-])cc2[N+](=O)[O-])cc1`, for which the B-score is 0.546.
With `Cc1ccccc1NC(=S)NNC(=O)c1cccc(Br)c1` the figure was -1.36.
Then `COc1ccc(-c2onc(C)c2-c2ccc3c(c2)OCCO3)c(O)c1`, with -0.0517; and `Cc1ccc(C2C3=C(Nc4[nH]n(-c5ccccc5)c(=O)c42)c2ccccc2C3=O)cc1` (configuration not stated), with -2.43; and `NS(=O)(=O)c1ccc(NC(=O)/C=C/c2ccccc2Cl)cc1`, with 0.913.
Then `O=C1C(=O)N(c2ccccc2)c2ccccc21`, with 3.08 (active).
For `Cc1ccc2c(c1)C(O)(CC(=O)c1cccc(-n3cccc3)c1)C(=O)N2` (configuration not stated), the B-score is 0.00843.
With `CCn1cc(C(=O)NCc2ccc3c(c2)OCO3)c2cc(OC)c(OC)cc2c1=O` the figure was 2.18; with `O=c1c(-c2ccc3c(c2)OCCO3)c(C(F)(F)F)oc2cc(O)cc(O)c12`, -5.2 (active).
Then `O=C(CN1CCN(S(=O)(=O)/C=C/c2ccccc2)CC1)Nc1ccc(N2CCOCC2)cc1`, with 1.12; and `CN(C)CCCN(Cc1cc2cc3c(cc2[nH]c1=O)OCCO3)C(=O)NC1CCCCC1`, with 0.033; and `CCCCOCCCNC(=O)c1ccccc1OCC`, with -0.181.
Then `COc1cc(/C=C/C(=O)OCC(=O)NC(=O)NCc2ccccc2)ccc1OCC#N`, with 0.107.
Take `CC(C)C(c1nnnn1Cc1ccccc1)N1CCC(C(N)=O)CC1` (configuration not stated): the B-score is 0.519.
For the compound `CCOC(=O)c1sc(=S)n(-c2cccc(OC)c2)c1N`, the B-score was -0.158.
Consider `CCN(CC)S(=O)(=O)c1ccc(NC(=O)c2cccnc2Cl)c(NC(=O)c2cccnc2Cl)c1`, for which the B-score was 0.845.
As to `Cc1cc(/C=C2/C(=N)N3C(=NC2=O)SN=C3S(C)(=O)=O)c(C)n1-c1ccccc1`, the B-score was 1.2 (active).
Turning to `CC(=O)n1c(C=Nc2ccccc2)c(O)c2ccccc21`, the B-score was -1.73.
In the case of `CCOc1ccc(N2CC(C(=O)NCCN3C(=O)S/C(=C\c4cccnc4)C3=O)CC2=O)cc1` (configuration not stated), the B-score was 0.439.
Then `O=C(NC1CC1)C1CCCN(C(=O)NC2CCCCC2)C1` (configuration not stated), with 0.0365.
For `CSc1ccccc1NC(=O)CN(C)CC(=O)Nc1ccc(Cl)cc1[N+](=O)[O-]`, the B-score is -1.12.
For `COc1cc2c(cc1OC)C(C(C)C)=NC(C)(C)C2`, the B-score was -0.0102.
With `O=C(CCN1CCc2ccccc2C(O)(c2ccccc2)C1)c1ccc2c(c1)OCCO2` (configuration not stated) the figure was -3.53 (active); with `CCOC(=O)c1ccc(N2C(=O)CC(N3CCN(C(=O)c4ccccc4)CC3)C2=O)cc1` (configuration not stated), -0.67.
